# In ChEMBL document CHEMBL4513146, “CO-ADD screening of Karazin Kharkiv National University (Ukraine) compounds”:
# Measured potencies and affinities stand elsewhere.
# What was measured:
# Klebsiella pneumoniae = conditions: Concentration 32 ug.mL-1;; ASSAY_TEST Inhibition of Bacterial Growth; detection method Absorption (OD600); MEDIA CAMHB; plate type 384well; NBS; CORNING #3640; time 18 hr
# Candida albicans = conditions: Concentration 32 ug.mL-1; ASSAY_TEST Inhibition of Fungal Growth; detection method Absorption (OD530)
# Cryptococcus neoformans = conditions: Concentration 32 ug.mL-1; ASSAY_TEST Inhibition of Fungal Growth; detection method Resazurin; Absorption (OD600-OD570); plate type 384well; NBS; CORNING #3640
Compound,Inhibition (Klebsiella pneumoniae) [%],Inhibition (Candida albicans) [%],Inhibition (Cryptococcus neoformans) [%]
CC(C)CCNC(=O)Cn1nc2n(Cc3cccs3)c(=O)c3sccc3n2c1=O,6.63,-0.58,-17.23
Cc1cccc(C)c1NC(=O)Cn1nc2c(N3CCSCC3)nc3ccccc3n2c1=O,7.3,2.93,-23.14
Cc1cc2nn(CC(=O)NCc3ccc4c(c3)OCO4)c(=O)n2c(Nc2ccccc2C)n1,10.7,2.64,-19.18
COc1ccccc1N1CCN(C(=O)Cn2nc3ccc(-c4ccccc4)nn3c2=O)CC1,2.09,1.1,-5.13
COc1ccc(-c2cc3c4nn(CC(=O)Nc5cc(C)ccc5OC)c(=O)n4ccn3n2)cc1,8.5,13.11,-15.79
Cc1ccc(CN(c2cccc(F)c2)S(=O)(=O)c2ccc3nnc(C)n3c2)cc1,-4.46,1.78,-8.87
CCc1ccccc1Sc1nccn2c(=O)n(CC(=O)N3CCN(c4ccc(F)cc4)CC3)nc12,3.21,4.71,-7.3
Cc1cc2nn(CC(=O)NC(C)C)c(=O)n2c(-c2ccc(C(F)(F)F)cc2)n1,3.27,1.65,-4.89
O=S(=O)(c1ccc2nncn2c1)N(Cc1ccccc1F)c1ccc2c(c1)OCCO2,4.19,7.13,-6.58
O=C(CSc1nnc2c3cc(-c4ccc(F)cc4)nn3ccn12)NCc1ccccc1Cl,4.63,14.03,-17.41
